In the library only some 2.5% were active in any assay of this set; here they are far more common.
WRN helicase inh: qHTS for Inhibitors of WRN Helicase | Bifunctional 3'-5' exonuclease/ATP-dependent helicase WRN (Homo sapiens), Q14191 | WRN helicase unwinding, fluorescent forked duplex, kinetic | Potency, µM (top dose mostly 114 µM), for inactives: at the top dose activity change, negative = inhibition, actives largely listed as inhibitors | 360,000 compounds, 0.46% hits; note: % is set by controls: 0 for no effect and ±100 for the full control effect; nearly all actives have a fitted effect of over 55% in size
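Kinetic red-fluorescence monitoring (525/598 nm) tracks WRN helicase activity after 100 nM fluorophore-quencher forked duplex and 2 mM ATP are added to 20 nM enzyme pretreated 15 min at room temperature with compound.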
POLH inh: qHTS for Inhibitors of Polymerase Eta; AID 588591, 2011; DNA polymerase eta (Homo sapiens), Q9Y253; recombinant Pol eta, fluorescent DNA replication assay; 390,000 compounds, 1.2% hits; Potency, µM (highest dose often 114 µM), for the others: at the top dose activity change, negative = inhibition, hits mostly inhibitors; note: % is set by controls: 0 for no effect and ±100 for the full control effect
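Pol eta at 10 nM preincubated with compounds 15 min at room temperature; reaction started with fluorescent substrate (50 nM final) and read kinetically at 0 and 10 min.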
Pol beta inh: qHTS Assay for Inhibitors of DNA Polymerase Beta; P06746; Pol beta primer extension/strand displacement, fluorescence kinetic; Potency, µM (titrated, usually from 114 µM), without a hit: at the highest dose activity change, negative = inhibition, actives largely listed as inhibitors; 340,000 compounds, 1.3% hits; note: % is set by controls: 0 for no effect and ±100 for the full control effect
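Homogeneous kinetic assay of primer extension and strand displacement by 10 nM Pol beta, preincubated 15 min at room temperature with compound before 50 nM substrate (final) was added. Read at 0 and 10 min; four-parameter Hill fit.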
Pol kappa inh: qHTS for Inhibitors of Polymerase Kappa | purified Pol kappa, fluorescent DNA synthesis assay, 10 min | Potency, µM (series often up to 107 µM), inactives show at the highest dose activity, negative = inhibition, most hits filed as inhibitors | 400,000 compounds, 0.53% hits | DNA polymerase kappa (Homo sapiens), Q9UBT6; note: % is set by controls: 0 for no effect and ±100 for the full control effect
Target sequence (Q9UBT6 whole entry, looked up): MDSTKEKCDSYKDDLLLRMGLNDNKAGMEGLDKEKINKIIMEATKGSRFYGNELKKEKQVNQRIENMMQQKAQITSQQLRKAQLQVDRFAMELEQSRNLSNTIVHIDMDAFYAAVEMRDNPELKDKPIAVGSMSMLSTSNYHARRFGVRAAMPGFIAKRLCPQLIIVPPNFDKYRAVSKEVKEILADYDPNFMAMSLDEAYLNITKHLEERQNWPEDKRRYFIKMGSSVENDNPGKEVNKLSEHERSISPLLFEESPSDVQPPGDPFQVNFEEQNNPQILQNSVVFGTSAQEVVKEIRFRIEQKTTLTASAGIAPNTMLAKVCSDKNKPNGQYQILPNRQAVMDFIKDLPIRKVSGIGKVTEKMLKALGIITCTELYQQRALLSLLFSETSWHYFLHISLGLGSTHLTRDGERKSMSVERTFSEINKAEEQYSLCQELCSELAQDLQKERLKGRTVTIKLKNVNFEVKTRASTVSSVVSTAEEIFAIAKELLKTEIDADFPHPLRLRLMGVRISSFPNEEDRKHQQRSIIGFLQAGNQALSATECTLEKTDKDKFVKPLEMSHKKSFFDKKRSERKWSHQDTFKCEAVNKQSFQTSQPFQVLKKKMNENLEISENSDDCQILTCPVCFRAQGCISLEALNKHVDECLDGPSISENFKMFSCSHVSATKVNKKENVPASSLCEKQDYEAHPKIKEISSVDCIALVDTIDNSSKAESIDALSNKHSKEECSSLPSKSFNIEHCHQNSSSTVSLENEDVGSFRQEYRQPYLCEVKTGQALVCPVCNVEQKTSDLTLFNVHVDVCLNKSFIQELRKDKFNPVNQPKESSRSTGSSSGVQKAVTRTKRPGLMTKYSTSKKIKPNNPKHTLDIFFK
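Kinetic fluorescence readout at 0 and 10 min followed reaction start with substrate at 50 nM final. Beforehand, enzyme (10 nM Pol kappa) stood 15 min with compound at room temperature; buffer-only wells were negative controls.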
Pol iota inh: qHTS for Inhibitors of Polymerase Iota; Potency, µM (doses to about 115 µM), inactives show top-dose activity, negative = inhibition, most hits filed as inhibitors; AID 588590, 2011; DNA polymerase iota (Homo sapiens), Q9UNA4; Pol iota fluorescent replication assay, 10 min; 390,000 compounds, 1% hits
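Fluorescent replication assay read twice, at 0 min and 10 min after adding 50 nM (final) substrate. Enzyme (10 nM) and compounds were first incubated 15 min at room temperature; enzyme-free buffer wells were negative controls.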
L3MBTL1 inh: qHTS Assay for the Inhibitors of L3MBTL1; AlphaScreen L3MBTL1–H3K9me1 peptide binding; AID 485360, 2010; 230,000 compounds, 0.66% hits; Lethal(3)malignant brain tumor-like protein 1 (Homo sapiens), Q9Y468; Potency, µM (doses to about 57.1 µM), without a hit: at the highest dose activity, negative = inhibition, usual class: inhibitors; note: % is set by controls: 0 for no effect and ±100 for the full control effect; nearly all actives have a fitted effect of over 60% in size
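AlphaScreen proximity signal between nickel-chelate acceptor and streptavidin donor beads (final 10 ug/mL) reports binding of 50 nM L3MBTL1 to 75 nM biotin-H3 K9me1 peptide; complex incubated with compounds 30 min at room temperature; cefsulodin titration as control.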
* hit, by the source's call; ? = inconclusive; . = no result given; [ ] = remark or other dose. Calls come from the whole dose curve; as a rule, active = well fitted curve in the direction sought with a large enough effect; inconclusive = small, poorly fitted or top-dose-only effect, or another doubt; inactive = no such curve, though single readings can be large; an effect the other way counts as inactive or inconclusive. Potency is the fitted concentration of half-maximal effect.

SMILES	WRN helicase inh	POLH inh	Pol beta inh	Pol kappa inh	Pol iota inh	L3MBTL1 inh
CCOC(=O)C(Cc1c[nH]c2ccccc12)NC(=O)COc1ccc(Cl)cc1 (stereo not given)	.	-21%	-16%	-19%[60.1 µM]	79µM*	.
CCCCCCn1cnc2c(c1=O)c1nc3ccccc3nc1n2/N=C/c1ccco1	-35%	?	45µM*	-17%	?	-2%
COc1ccc(-c2nc(-c3cccs3)c(-c3cccs3)[nH]2)cc1OC	3%[57.1 µM]	-13%	89µM*	-23%	-8%	.
COc1ccc(NC(=O)C2Cc3c(-c4cccc(C(N)=O)c4)ccnc3O2)cn1 (stereo not given)	3%	.	.	.	.	.
O=Nc1nc2ncccn2c1-c1ccccc1	?	-5%	.	-16%	22µM*	.
C#CCOc1c(/C=C\c2nc(O)c([N+](=O)[O-])c(=O)[nH]2)cc(Br)cc1OC	-1%[11.6 µM]	35µM*	?	-43%	?	-1%
Cc1ccc(C(=O)NCC(=O)OCC(=O)c2c(N)n(C)c(=O)n(C)c2=O)s1	-4%[57.1 µM]	?	35µM*	-6%	?	-13%
COCCNc1oc(-c2cccs2)nc1S(=O)(=O)c1ccc(C)cc1	1%	-9%	?	-1%	31%	-13%
CC(=O)NC(=S)Nc1ccc(S(=O)(=O)Nc2nc(C)cc(C)n2)cc1	-4%[57.1 µM]	6%	6%	-14%	81%	4%
CCN(CC)Cc1cc(C(C)(C)C)cc(N2CCOCC2)c1O	-10%	-12%	.	-5%	33%	.
N#C/C(=N\O)c1nc2ccccc2[nH]1	-3%	-5%	-23%	-10%	45%	-6%
O=C(Nc1nc2c(s1)CN(Cc1ccccc1)CC2)C1CCC1	-1%	-20%	8%	-3%	136%	-7%
COc1ccc(Cl)cc1NC(=O)CN(C)S(=O)(=O)c1ccc(Br)s1	.	-15%	2%	0%	0%	.
Cc1cnc2c3c(cc(Cl)c2c1)-c1ccccc1S(=O)(=O)N3	.	.	.	79µM*	28µM*	.
O=C(CNc1cccc(S(=O)(=O)N2CCCCC2)c1)Nc1cccc(F)c1	-19%	-17%	.	-5%	-13%	-1%
O=c1c2c(-c3ccc(Cl)cc3)csc2nc2n1CCC2	-5%	-3%	2%	-1%	19%	2%
COc1ccccc1NC(=O)Cn1nnc(-c2ccccc2NS(=O)(=O)c2ccccc2)n1	-13%	-3%	11%	-36%	89µM*	?
COc1cc(/C=C(\C#N)C(=O)Nc2nnc(C(F)(F)F)s2)ccc1OCc1ccc(C(F)(F)F)cc1C(F)(F)F	.	.	.	6.7µM*	.	.
COC(=O)C(C)Oc1ccc2c(c1)O/C(=C\c1ccco1)C2=O (stereo not given)	-18%	45µM*	?	?	45µM*	.
CCCc1cc(=O)oc2cc(C)cc(OC(C)C(=O)NCCN3CCOCC3)c12 (stereo not given)	3%	-8%	37%	7%	26%	.
COc1ccc(C(=O)N/N=C\C(C)=C\c2ccccc2)cc1OC	-17%	5%	.	-42%	-26%[58.9 µM]	.
Cc1ccccc1CN1CCN(C(=O)c2ccc(S(=O)(=O)NCc3ccco3)cc2)CC1	-5%	-3%	.	-8%	20%	-6%
COc1cc2c(cc1OC)-c1c(oc3cc(O)cc(O)c3c1=O)CO2	.	.	.	32µM*	.	.
O=c1nc(Nc2ccccc2)sc2ccc([N+](=O)[O-])cc12	-29%	16µM*	?	-12%	0%	4%
CCNc1ccccc(C(=O)/C=C/c2ccc3c(c2)OCO3)c1=O	56µM*	10µM*	56µM*	25µM*	?	.
SMILES	WRN helicase inh	POLH inh	Pol beta inh	Pol kappa inh	Pol iota inh	L3MBTL1 inh
Clc1cccc(-n2ncc3c(N4CCCCC4)ncnc32)c1	.	-24%	-12%	-1%[60.1 µM]	20%	.
CN(C)CCCNc1nc2cc(-c3ccsc3)sc2c(=O)n1C	5%[57.1 µM]	.	.	.	.	.
c1ccc(-c2nn3c(-c4ccco4)nnc3s2)nc1	-21%	?	-1%	-9%	?	-11%
CCN(C(=O)CN1CCCCC1)c1c(N)n(Cc2ccccc2)c(=O)[nH]c1=O	-1%	-14%	.	2%	18%	5%
CC(C)(C)NC(=O)Nc1nnc(SCC(=O)NC2CCCCC2)s1	-4%	-16%	.	-3%	15%	-10%
CC1CCCC(C)N1Cc1cn2ccccc2n1 (stereo not given)	1%	-5%	-3%	-13%	12%	-6%
O=c1[nH]n2c(=O)c3c([nH]c2c1N=Nc1cccc(Cl)c1)CCC3	?	20µM*	8.9µM*	89µM*	20µM*	3.5µM*
O=C(Nc1ccccc1Cl)NC1(C(=O)NCc2ccncc2)CCCCC1	13%	5%	7%	-6%	3%	.
COC(=O)c1ccccc1NC(=O)Cn1c(=O)cc(-c2ccccc2)c2c(C)nn(C)c21	.	-10%	2%	0%	-3%	.
C/C=C\C=C/C(=O)Nc1cccc(C2=NOC3(C2)C[C@@H](C(N)=O)N(C(=O)/C=C/CC)C3)c1 (stereo not given in full)	?	22µM*	5%	?	28µM*	.
Cc1ccc(NC(=O)CN(C)C(=O)CCOc2cccc(C)c2)cc1	-18%	-7%	1%[57.1 µM]	-4%	12%	6%
Cc1ccc(/C=C/C(=O)Nc2nnc(SCc3ccc(C#N)cc3)s2)o1	?	?	21%	?	40µM*	5%
COc1ccc(O)c(C(=O)C2c3ccccc3C(=O)N2c2ccc(C)cc2)c1 (stereo not given)	50µM*	-13%	-9%	-17%	8%	-11%
CCCCN1C(=O)C(CC(=O)NCCc2ccccn2)CC(C(=O)N2CCCCCC2)=C1C (stereo not given)	-2%[57.1 µM]	.	.	.	.	.
O=c1cc(-c2ccccc2)nc2cc(-c3ccco3)[nH]n12	2%	-14%	50µM*	3%	14%	-7%
C1=CN2CC=Cc3cc(/C=C/c4ccnc5ccccc45)cc(c32)C1	.	.	.	?	79µM*	.
COc1ccc(NC(=O)C2CC(c3c(F)cccc3Cl)=NO2)cc1OC (stereo not given)	-7%[11.6 µM]	89µM*	5%	6%	26%	-2%[2.29 µM]
CCn1ccc(C(=O)NC2C(=O)N3C(C(=O)O)=C(C)CSC23)n1 (stereo not given)	-4%	-8%	-2%	-3%	-10%	2%
O=S(=O)(c1ccc(NC(=S)N/N=C/c2ccc(O)c(O)c2)cc1)N1CCOCC1	-27%	-3%	-27%	?	20µM*	?
